This is an account of results in PubChem BioAssay AID1645854 (Buhrlage Lab, Dana-Farber Cancer Institute and Novartis …, 2021).

About 140 (0.3%) of roughly 47,000 compounds were called active. Rule as the data show it: active = inhibition above about 30%; inactive = the rest. The list comes from a sample in which actives are over-represented; it also holds similar structures and randomly drawn compounds.

Usually inhibition stands for the relative decrease from the control value, in per cent.

Chain of Ubiquitin carboxyl-terminal hydrolase 7 (Homo sapiens) (Q93009 whole entry, looked up): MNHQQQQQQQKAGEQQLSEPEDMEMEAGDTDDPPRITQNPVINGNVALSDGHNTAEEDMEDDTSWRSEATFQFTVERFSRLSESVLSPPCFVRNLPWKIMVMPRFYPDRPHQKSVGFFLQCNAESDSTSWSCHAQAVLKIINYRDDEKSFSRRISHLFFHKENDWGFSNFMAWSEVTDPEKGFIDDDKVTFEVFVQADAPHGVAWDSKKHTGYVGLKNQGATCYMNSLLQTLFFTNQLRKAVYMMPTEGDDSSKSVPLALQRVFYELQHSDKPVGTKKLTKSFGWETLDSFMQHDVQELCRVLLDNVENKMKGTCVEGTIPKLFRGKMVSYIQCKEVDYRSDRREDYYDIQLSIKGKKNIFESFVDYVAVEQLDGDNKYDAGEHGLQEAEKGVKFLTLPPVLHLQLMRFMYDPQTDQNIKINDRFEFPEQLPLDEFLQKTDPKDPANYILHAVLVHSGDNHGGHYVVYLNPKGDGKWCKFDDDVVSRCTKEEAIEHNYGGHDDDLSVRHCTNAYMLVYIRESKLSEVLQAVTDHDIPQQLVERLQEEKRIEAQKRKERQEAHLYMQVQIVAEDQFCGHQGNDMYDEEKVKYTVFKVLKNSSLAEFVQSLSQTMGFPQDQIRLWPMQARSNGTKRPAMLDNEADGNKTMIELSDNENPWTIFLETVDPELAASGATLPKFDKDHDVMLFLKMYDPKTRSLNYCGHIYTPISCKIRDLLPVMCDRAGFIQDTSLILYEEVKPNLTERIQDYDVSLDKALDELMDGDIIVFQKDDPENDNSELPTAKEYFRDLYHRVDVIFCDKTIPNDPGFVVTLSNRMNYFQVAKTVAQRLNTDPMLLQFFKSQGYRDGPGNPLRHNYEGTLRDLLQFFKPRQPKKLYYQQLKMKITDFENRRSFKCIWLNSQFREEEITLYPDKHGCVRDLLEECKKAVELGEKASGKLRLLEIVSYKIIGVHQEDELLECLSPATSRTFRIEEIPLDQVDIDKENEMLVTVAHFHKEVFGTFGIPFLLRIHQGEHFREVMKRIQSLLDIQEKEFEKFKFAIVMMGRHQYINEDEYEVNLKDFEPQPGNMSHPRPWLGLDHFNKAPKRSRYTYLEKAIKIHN

This test addresses Ubiquitin carboxyl-terminal hydrolase 7 (Homo sapiens) (UniProt Q93009). Briefly: inhibitors of human USP7 deubiquitinase (AID 1645854). To be noted: purified USP7, Ub-rhodamine cleavage fluorescence; at 20 µM; stronger effect = higher value.
With `CSc1cccc(NC(=O)CC(=O)Nc2ccc3nc4n(c(=O)c3c2)CCCCC4)c1`, the inhibition is 1.86% (inactive). Under `CC(=O)NC(Cc1ccccc1F)C(=O)NC1CCN(C(=O)C2CC2)CC1` (stereo not drawn) stands 1.1% (inactive). Take `Cn1nc(C(=O)N2CCOCC2)c2c1CN(Cc1cccnc1)CC2`: the inhibition was -1.02% (inactive). Turning to `COc1cccc(N2CCN(C(=O)Nc3ccc4c(c3)NC(=O)CO4)CC2)c1`, the inhibition is 3.68% (inactive). Under `Cc1cnc(C2COCCN2C(=O)c2c(C(C)C)noc2C)[nH]1` (stereo not drawn) stands 4.99% (inactive); under `Cc1nn(CC(=O)c2cc(C)n(-c3ccc4c(c3)OCO4)c2C)c(C)c1[N+](=O)[O-]`, -2.39% (inactive). As for `OCCN1CCN(CC(O)COCCOc2ccc(Cl)cc2)CC1` (stereo not drawn), the figure is 6.76% (inactive); as for `C/C=C(\C)C(=O)C(C)C1=CC(=O)C2=C(O[C@]3(C)CC[C@@H]4O[C@H](C(C)(C)O)CC[C@@]4(C)[C@@H]3C2)C1=O` (stereo partly drawn), -44.6% (inactive); as for `CN(Cc1ccccn1)C(=O)c1cc(-c2ccn(C)n2)n2ccccc12`, -10.8% (inactive). Consider `CCCCCCSc1ncnc2c1sc1nc(-c3ccccc3)c3c(c12)CC(C)(C)OC3`, for which the inhibition was 1.19% (inactive). As for `O=C(COc1cccc2ccc(N3CCC(Cc4ccccc4)CC3)nc12)Nc1cccc(F)c1`, the figure is 5.1% (inactive). Under `CCN(c1ccccc1)S(=O)(=O)c1ccc2c(c1)OC(C)CN2C(C)=O` (stereo not drawn) stands -10.2% (inactive); under `COc1ccc(C2CC(=O)n3nc(-c4cccc(C)c4)nc3S2)cc1` (stereo not drawn), 0.741% (inactive); under `Cc1cn(C)c(C2CCCN2C(=O)c2cc(C)nc3onc(C)c23)n1` (stereo not drawn), -2.53% (inactive). As for `O=C(Cc1ccccc1)N1CCN(c2cc(C(F)(F)F)nc3ccccc23)CC1`, the figure is 6.33% (inactive). `Cc1cccc(NC(=O)CCc2nnc3ccc(NCc4ccc5c(c4)OCO5)nn23)n1`: the inhibition was -2.6% (inactive).

Regarding `CSc1ncnc2c1sc1nc(-c3ccccc3)c3c(c12)CC(C)(C)OC3`, the inhibition is 4.67% (inactive).

Consider `O=C1CCCC2=C1C(c1ccc(O)cc1)n1ncc(C(=O)Nc3ccccc3)c1N2` (stereo not drawn), for which the inhibition was 1.67% (inactive).

Consider `COC(=O)c1ccccc1NC(=O)c1nc(-c2ccccc2)oc1C`, for which the inhibition is -0.0638% (inactive). As for `CCc1cc(C(=O)NC2CC(C)(C)Cc3nc(N4CCCC4)ncc32)no1` (stereo not drawn), the figure is -17.3% (inactive); as for `Cc1nc(CN2CCn3c(CNC(=O)C4CC4)cnc3C2C)cs1` (stereo not drawn), -127% (inactive); as for `COc1ccc(Cn2c(=O)[nH]c3cc(C(=O)N4CCC(C(N)=O)CC4)ccc3c2=O)cc1`, -1.91% (inactive).

With `O=C(CN1CCCCC1)N[C@@H]1C[C@H]2Oc3ccccc3N[C@H]2[C@@H]1O`, the inhibition was 3.93% (inactive). Under `O=C(COc1ccccc1-c1nnc(-c2ccccc2)o1)Nc1cc(F)ccc1F` stands 5.06% (inactive); under `O=C1CC(CNS(=O)(=O)c2cccc(Cl)c2)CN1c1ccccc1` (stereo not drawn), -3.38% (inactive); under `O=C(c1cc(=O)[nH]c2ccccc12)N1CCN(Cc2cn3ccccc3n2)CC1`, -8.75% (inactive).

As for `CCN1CCN(Cc2nc3nc(C)cc(N4CCCC4)n3n2)CC1`, the inhibition is 0.109% (inactive). As for `O=C(c1cccc(F)c1)N1CCN(Cc2cc(=O)c3ccccc3[nH]2)CC1`, the figure is 2.84% (inactive); as for `CCC(=O)NC(=NCCc1c[nH]c2ccc(Cl)cc12)Nc1nc(C)cc(C)n1`, 6.43% (inactive); as for `Cc1c(S(=O)(=O)Nc2ccccc2F)cc(C(=O)N2CCCCC2)n1C`, 5.73% (inactive).

`CC1(C)CCc2c(cc(OCC(=O)NCC(=O)O)c3c4c(c(=O)oc23)CCC4)O1`: the inhibition was 8.33% (inactive). For `CSc1cccc(NC(=O)CCn2c(=O)c3cccn3c3ccccc32)c1`, the inhibition was 5.36% (inactive). As for `Cc1cc(C(=O)N2CCCC2c2ccccc2C)on1` (stereo not drawn), the figure is 0.669% (inactive); as for `CCc1ccc(-n2nnc(C(=O)Nc3nnc(CC)s3)c2C)cc1`, 0.00527% (inactive); as for `Cc1cnn(CC(=O)N2CCCCCC2c2ccncc2)c1` (stereo not drawn), -1.92% (inactive). Under `COc1cc(C(=O)Nc2ccc(-c3nc4cnccc4o3)cc2)cc(OC)c1OC` stands 5% (inactive); under `CC(C)[C@H](Cn1nnc2ccccc21)NC(=O)c1ccc2c(c1)CCN2S(C)(=O)=O`, -1.02% (inactive); under `CC1CCc2c(sc3[nH]c(=O)c(C(=O)Nc4ccc(C(N)=O)cc4)c(O)c23)C1` (stereo not drawn), 2.02% (inactive).

Turning to `Cc1nnc(C(=O)Nc2ccc(C(=O)NCc3ccccc3C)cc2)s1`, the inhibition is 6.22% (inactive). Turning to `O=C(CCN1CCOC(Cn2cncn2)C1)N1CCCCC1` (stereo not drawn), the inhibition was 1.57% (inactive). As for `Cc1cc(CN2CCN(S(C)(=O)=O)CC(C(=O)N(C)C)C2)no1` (stereo not drawn), the figure is 0.0126% (inactive). As for `COCCNc1nn2c(-c3ccc4ccccc4c3)cnc2s1`, the figure is 1.48% (inactive); as for `CCOC(=O)C1(C)C=C(Nc2ccc(C(=O)O)c(O)c2)C(=O)N1c1ccccc1` (stereo not drawn), -4.45% (inactive); as for `COc1cccc(CC(NC(C)=O)C(=O)NC2CCN(C(=O)C3CCCCC3)CC2)c1` (stereo not drawn), 5.13% (inactive). Take `COc1ccc(CC(=O)N2CCCCC2c2ccc3c(=O)n(C)c(=O)n(C)c3n2)cc1` (stereo not drawn): the inhibition is 0.092% (inactive). As for `Cn1c(CNC(=O)c2cn3ccccc3n2)nc2ccccc21`, the figure is -4.22% (inactive); as for `Cc1ccc(NC(=O)N2CCN3CCCCC3C2)c(C)c1` (stereo not drawn), -0.822% (inactive). As to `COc1ccc(-c2nnc(SCC(=O)c3cc(C)ccc3C)o2)cc1OC`, the inhibition is 9.96% (inactive). Take `O=C(c1nc(-c2ccc3cc[nH]c3c2)no1)N1CCN(c2nsc3ccccc23)CC1`: the inhibition is 2.44% (inactive).

For `CC(C)C(=O)N[C@@H](CO)[C@H](O)c1ccc([N+](=O)[O-])cc1`, the inhibition was 0.416% (inactive). As for `O=C(Nc1ccc2c(c1)CCC2)N1CC2CN(S(=O)(=O)c3ccccc3)CC(C1)O2`, the figure is -2.8% (inactive); as for `CC(C)Cc1cc(-c2nn3c(-c4ccccc4Cl)nnc3s2)n[nH]1`, 7.86% (inactive). As to `CNS(=O)(=O)c1ccc(CNC(=O)c2cc(-c3ccc(C)cc3)no2)cc1`, the inhibition is 4.58% (inactive). Turning to `C=C1CCC2[C@](C)(CCC[C@]2(C)C(=O)OC)[C@H]1CCc1ccoc1C[N+](C)(C)Cc1ccccc1` (stereo partly drawn), the inhibition was 19.4% (inactive). Under `NC(=O)c1c(NC(=O)c2ccccc2Oc2ccccc2)sc2c1CCN(Cc1ccccc1)C2` stands -143% (inactive); under `O=C(O)COc1cc(O)c2c(=O)cc(-c3ccccc3)oc2c1`, -6.31% (inactive); under `COc1ccccc1CNc1ccc2c(cc1=O)[C@@H](NC(C)=O)CCc1cc(OC)c(OC)c(OC)c1-2`, -13.3% (inactive).

Consider `CN(C)CCNC(=O)c1ccc2c(c1)nc1n2CCN(C2CCCCC2)C1=O`, for which the inhibition is -3.11% (inactive). Under `O=C(NCc1ccc(Cl)cc1)C1CCN(c2nccn3nc(-c4ccccc4)cc23)CC1` stands -35.4% (inactive). Take `CC(C)Cc1nnc(NC(=O)c2cc(=O)[nH]c3ccccc23)s1`: the inhibition is -0.0201% (inactive).

Turning to `COc1ccc(C2C3CCCCC3(O)CCN2C(=O)/C=C/c2cc(OC)c(OC)c(OC)c2)c(OC)c1` (stereo not drawn), the inhibition was 2.72% (inactive). Under `COC(=O)c1c(C)[nH]c(C(=O)C(C)OC(=O)c2cccc(F)c2)c1C` (stereo not drawn) stands -2.46% (inactive); under `Cc1ccc(C(=O)N2CC(=O)N(Cc3ccc(Cl)cc3)CC(O)C2)cc1` (stereo not drawn), -42.1% (inactive); under `Cc1csc2nc(COc3ccccc3NC(=O)c3ccccc3)cc(=O)n12`, -2.52% (inactive).

In the case of `Cn1ccc(-c2cc(C(=O)NCCc3ccccn3)c3ccccn23)n1`, the inhibition is 0.582% (inactive).

For the compound `CN1CCN(c2ccc(CNS(=O)(=O)c3cccc(F)c3)cc2)CC1`, the inhibition was 3.64% (inactive). Under `O=S(=O)(Cc1noc(-c2ccc(OC(F)(F)F)cc2)n1)c1ccc(F)cc1` stands -2.05% (inactive); under `COc1cc2c(c(OC)c1OC)-c1ccc(N3CCN(Cc4ccccc4)CC3)c(=O)cc1[C@@H](NC(C)=O)CC2`, -1.92% (inactive). Under `CCS(=O)(=O)N1CCC(c2nc(C)c(-c3ccnc(C)n3)s2)CC1` stands 3.86% (inactive). Under `O=C(C1CCN(c2cnc3nccnc3c2)CC1)N1CCN(C2CCCCC2)CC1` stands -29.4% (inactive).

As for `Cc1cc2nc(N3CCOCC3)n(CC(=O)Nc3ccccc3F)c(=O)c2n1C`, the inhibition is -0.476% (inactive). As for `Cc1cccc(N2CCN(C(=O)c3nc4cccnc4n(C)c3=O)CC2)c1C`, the figure is -13.2% (inactive); as for `CN1C(=O)OC2(CCN(S(=O)(=O)c3ccccc3)CC2)c2ccccc21`, 4.14% (inactive); as for `CCc1cnc(N2CCC3(CCN(C(=O)c4cccnc4)C3)CC2)nc1`, 1.31% (inactive). Under `Cc1c(S(=O)(=O)N2CCCC2)cc(C(=O)Nc2ccccc2F)n1C` stands 1.4% (inactive); under `CN1C(=O)C2CCCCN2c2ccc(C(=O)NC3CCCC3)cc21` (stereo not drawn), -1.37% (inactive). Under `CC(C)CCN1C[C@H]2CCN(C(=O)c3cnccn3)CC[C@H]2S1(=O)=O` stands -4.49% (inactive); under `Cc1cccc(NC(=O)Cc2nc(C)c(C(=O)NC3CC3)s2)c1C`, -0.0337% (inactive); under `Cn1cc(C2=CCN(S(=O)(=O)c3cccc4cccnc34)CC2)c2cccnc21`, -2.34% (inactive).

As for `Cn1c(=O)c2ccc(C3CCN(C(=O)CN4CCCC4)C3)nc2n(C)c1=O` (stereo not drawn), the inhibition was -2.1% (inactive). As for `CCc1ccc(C(=O)COc2ncnc3scc(-c4ccccc4)c23)cc1`, the figure is 4.6% (inactive); as for `COCCn1cnc2c1c(=O)n(CC(=O)Nc1c(C)cc(C)cc1C)c(=O)n2Cc1ccccc1`, 0.0199% (inactive). With `Cc1ccc(-c2cc(=O)oc(-c3ccc(Br)cc3)n2)cc1`, the inhibition was 4.33% (inactive).

For `Cc1nc(Nc2ccccn2)cc(C2CCCN2C(=O)c2cccnc2)n1` (stereo not drawn), the inhibition is -7.09% (inactive). As to `C=C1Nc2ccccc2C(=O)N1c1cccc(NC(=O)c2ccc(F)cc2)c1`, the inhibition is 1.49% (inactive). Under `COc1ccc(Cl)cc1NC(=O)C1CC(=O)NC(Nc2ccccc2)=N1` (stereo not drawn) stands -1.4% (inactive); under `O=C(NCc1ccncc1)c1nc(-c2ccc(N3CCCCC3)nc2)no1`, -95.1% (inactive); under `CC(C)NC(=O)N1CC[C@H]2COC(=O)N(Cc3ccccc3)[C@@H]2C1`, 3.45% (inactive).
